Among the data in PubChem BioAssay (NCATS) are Potency, max response and outcome values, retold here.

The subject of one test is W2. Put plainly: qHTS profiling for inhibitors of Plasmodium falciparum proliferation (AID 504749). The following applies: P. falciparum in erythrocytes, SYBR Green DNA, 72 h; series mostly up to 28.7 µM. A digest of the protocol: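 Three-day growth assay of blood-stage parasites in erythrocytes (0.3% parasitemia, 2.5% hematocrit) at 37 C, 5% CO2, quantified by SYBR Green DNA staining after overnight detergent lysis.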

For another test, the system named is CRL-7250. Put plainly: Cytotoxic Profiling of Annotated Libraries Using Quantitative High-Throughput Screening (AID 1296008). On max response: on the % scale 0 is the no-effect control and ±100 the full control effect. The following applies: Five cell lines viability, CellTiter-Glo ATP luminescence, 48-72 h; max response: stronger effect = lower value. A digest of the protocol:
(§1)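 Cytotoxicity was measured as CellTiter-Glo ATP luminescence, read after 10 min at room temperature. Compound treatment of the cells lasted 48 or 72 hr at 37 degrees Celsius in a qHTS format.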

The subject of another test is HEK293. Described as above. The following applies: Five cell lines viability, CellTiter-Glo ATP luminescence, 48-72 h; max response: stronger effect = lower value. Summed up: as §1
The subject of test [1] is HaCat. Described as above. The following applies: Five cell lines viability, CellTiter-Glo ATP luminescence, 48-72 h; max response: stronger effect = lower value. Summed up:
as §1

A further test concerns KB-3-1. The description is as above. As to conditions: Five cell lines viability, CellTiter-Glo ATP luminescence, 48-72 h; max response: stronger effect = lower value. A digest of the protocol: as §1
The next test has as its system NIH3T3. Described as above. As to conditions: Five cell lines viability, CellTiter-Glo ATP luminescence, 48-72 h; max response: stronger effect = lower value. A digest of the protocol:
as §1

The test system of test [2] is HACAT. Briefly: qHTS assay to identify novel small-molecules to repurpose for Merkel cell carcinoma treatment (AID 1296009). As to conditions: MCC and control cell lines, CellTiter-Glo viability, 72 h; at 44.8 µM (top of the series) unless noted. A digest of the protocol: (§2)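 After compound transfer in DMSO, plates were kept 72 hr at 37 degree celsius. Luminescent ATP signal from CellTiter-Glo served as viability measure, normalized against DMSO and no-cell controls.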

The subject of the next test is HEK293T. The test is described as above. The following applies: MCC and control cell lines, CellTiter-Glo viability, 72 h; at 44.8 µM (top of the series) unless noted. Summed up:
as §2

The test system of another test is MCC-13. Described as above. The following applies: MCC and control cell lines, CellTiter-Glo viability, 72 h; series mostly up to 46 µM. A digest of the protocol:
as §2

A further test has as its system MCC-26. The test is described as above. The following applies: MCC and control cell lines, CellTiter-Glo viability, 72 h; series mostly up to 46 µM. Summed up:
as §2

SMILES strings stand for the structures. Values joined by “and” are separate entries in the source; they are usually repeats but may differ in a detail not shown here. Identical values can stand only once. Results filed as inconclusive are left out. Some compounds were tested as several samples or in several runs, with calls that do not always agree. Active and inactive are the calls of the source. The call rests on the fitted dose curve; in most records, active means well fitted inhibition curve with a large enough effect; inconclusive means small, poorly fitted or top-dose-only effect; inactive means flat fitted curve, though single readings scatter.
Further: nearly all actives have a fitted effect of over 60% in size.
Potency means the concentration at half of the fitted maximal effect.

As to `CS(=O)(=O)OCCCCOS(C)(=O)=O`, the Potency result with W2, with MCC-13 and with MCC-26 was “inactive” throughout. Also, the max response in the test on CRL-7250 was -2.55% (inactive); in the test with HEK293, -5.94% (inactive); with HaCat [1] it was -18.7% (inactive); in the test with KB-3-1, 2.33% (inactive) and 4.33% (inactive); in the test with NIH3T3, -7.8% (inactive) and -0.608% (inactive). For the same molecule, the molecule was called inactive with CRL-7250, in the test with HEK293, in the test on HaCat [1], with HACAT [2] and with HEK293T.

For `Cc1ncc([N+](=O)[O-])n1CC(C)O` (stereo unspecified), the Potency entry in the test with W2, in the test with MCC-13 and in the test on MCC-26 was “inactive” each time. For the same molecule, the max response in the test on CRL-7250 is -19.5% (inactive); in the test on HEK293 it was 3.63% (inactive); in the test with HaCat [1], -8.77% (inactive); in the test with NIH3T3 it was 2.47% (inactive). Moreover, the result with CRL-7250, with HEK293, in the test with HaCat [1], in the test with NIH3T3, in the test on HACAT [2] and with HEK293T was inactive.

For `CN(C)C(=O)COC(=O)Cc1ccc(OC(=O)c2ccc(N=C(N)N)cc2)cc1`, the Potency entry in the test on W2, with MCC-13 and with MCC-26 was “inactive” in each case. The result in the test on CRL-7250, in the test on HEK293, with HaCat [1], in the test with NIH3T3, in the test with HACAT [2] and in the test on HEK293T was inactive. Also, the max response with HEK293 is 2.71% (inactive); in the test with HaCat [1] it was 3.28% (inactive); in the test on KB-3-1 it was 4.33% (inactive) and 2.16% (inactive); in the test with NIH3T3, 2.87% (inactive).

For `CCC1=C(C)CN(C(=O)NCCc2ccc(S(=O)(=O)NC(=O)NC3CCC(C)CC3)cc2)C1=O` (stereo unspecified), the Potency entry in the test on W2, with MCC-13 and with MCC-26 was “inactive” throughout. Also, the max response with CRL-7250 is 0.534% (inactive) and 4.01% (inactive); in the test on KB-3-1, -10.1% (inactive) and -9.63% (inactive); in the test with NIH3T3 it was 0.91% (inactive). The outcome in the test with CRL-7250, in the test on HEK293, in the test with HaCat [1], in the test on NIH3T3, in the test on HACAT [2] and in the test on HEK293T was inactive.

For the molecule `CNC[C@H](O)c1ccc(O)c(O)c1`, the Potency result with W2, with MCC-13 and in the test with MCC-26 was “inactive” each time. In addition, the max response with CRL-7250 was -3.3% (inactive) and -3.53% (inactive); in the test with HEK293 it was -3.32% (inactive); in the test with HaCat [1], -1.14% (inactive) and -13.4% (inactive); in the test with KB-3-1 it was 2.62% (inactive). The outcome in the test on HEK293 and with NIH3T3 was inactive. Further, the outcome in the test on HEK293T is “inactive [at 17.4 µM]”.

As to `COc1ccc(C2(C#N)CCC(C(=O)O)CC2)cc1OC1CCCC1` (stereo unspecified), the Potency result in the test with W2, in the test with MCC-13 and in the test on MCC-26 was “inactive” throughout. Also, the outcome in the test with CRL-7250, with HEK293, in the test with HaCat [1], in the test with HACAT [2] and with HEK293T was inactive. The max response in the test with HEK293 is 4.74% (inactive); in the test with KB-3-1, 6.11% (inactive) and 7.73% (inactive) and 2.33% (inactive); with NIH3T3, 4.78% (inactive) and 4.09% (inactive).

With `COc1ccc2cc([C@H](C)C(=O)O)ccc2c1`, the max response is -17% (inactive) and 0.0913% (inactive) and -30.7% (inactive) with CRL-7250; 0.939% (inactive) in the test with HEK293; -13.6% (inactive) with HaCat [1]; 11.2% (inactive) and 5.36% (inactive) and -1.1% (inactive) in the test with KB-3-1; 2.8% (inactive) and -7.1% (inactive) in the test on NIH3T3. Also, the call with HEK293, in the test with HaCat [1], with NIH3T3, in the test with HACAT [2] and in the test on HEK293T was inactive. For the same molecule, the Potency result with MCC-13 and with MCC-26 was “inactive” throughout.

For `O=C(NCC1CCCCN1)c1cc(OCC(F)(F)F)ccc1OCC(F)(F)F` (stereo unspecified), the max response is -77.3% (inactive) in the test on CRL-7250; -82.7% (inactive) in the test with HEK293; -9.94% (inactive) and -10.2% (inactive) with HaCat [1]; 3.67% (inactive) in the test on KB-3-1; -7.85% (inactive) in the test with NIH3T3. The call in the test on CRL-7250 was inactive. The Potency entry in the test on MCC-13 and in the test with MCC-26 was “inactive” in each case.

Regarding `O=C(NC(Cc1cc(=O)[nH]c2ccccc12)C(=O)O)c1ccc(Cl)cc1` (stereo unspecified), the Potency entry in the test on W2, in the test with MCC-13 and in the test with MCC-26 was “inactive” throughout. For the same molecule, the max response was -2.81% (inactive) with CRL-7250; -6.76% (inactive) and -6.81% (inactive) in the test with HEK293; -8.32% (inactive) with HaCat [1]; 9.29% (inactive) in the test with KB-3-1. The outcome in the test on CRL-7250, with HaCat [1], with KB-3-1, in the test with NIH3T3 and in the test with HACAT [2] was inactive.

As to `CCN(CCO)CCCC(C)Nc1ccnc2cc(Cl)ccc12` (stereo unspecified), the Potency result in the test with W2, in the test on MCC-13 and with MCC-26 was “inactive” each time. The max response is -6.76% (inactive) and 0.809% (inactive) in the test with CRL-7250; 2.34% (inactive) in the test with HEK293; -3.55% (inactive) and -14.9% (inactive) with HaCat [1]; -5.86% (inactive) and 9.19% (inactive) and -2.52% (inactive) in the test with KB-3-1; -2.56% (inactive) with NIH3T3. For the same molecule, the molecule was called inactive in the test with CRL-7250, in the test with HEK293, in the test with HaCat [1] and with NIH3T3. The outcome with HACAT [2] and in the test on HEK293T was “inactive [at 4.96 µM]” each time.

For the molecule `COC(=O)C1=C(C)NC(C)=C(C(=O)OCCCN2CCC(c3ccccc3)(c3ccccc3)CC2)C1c1cccc([N+](=O)[O-])c1` (stereo unspecified), the Potency in the test with W2 was 3.38 µM (active); with HEK293, 8.41 µM (active); in the test with MCC-26, “inactive and 23.7 µM (active)”. In addition, the max response in the test on CRL-7250 was -3.52% (inactive); in the test with HEK293, -0.0015% (inactive). The molecule was called inactive in the test with HaCat [1], in the test with NIH3T3 and with HACAT [2]. Besides, the Potency result in the test on MCC-13 was “inactive”.

Take `C[C@@H](N)C1CCC(C(=O)Nc2ccncc2)CC1` (stereo partly specified): the max response with CRL-7250 is -11.2% (inactive); in the test on KB-3-1, -5.62% (inactive); in the test on NIH3T3, -5.63% (inactive). Also, the molecule was classed as inactive in the test with HEK293, in the test on HaCat [1], in the test with HACAT [2] and with HEK293T. The Potency entry in the test with MCC-13 and in the test on MCC-26 was “inactive” throughout.
